PBM binding z-score data for 40 sequences are collected here from the supplement of paper PMC6555819.

The experiment relates to THRa homodimer (NR concentration 90 nM). The experiment in a line: PBM binding z-score (relative to random genomic background probes); higher = stronger binding; sequences stand for … in GC…GCGATTGACAGCGTAGAATGAAGG
A digest of the protocol: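 Custom Agilent 4×180K protein-binding microarrays carried double-stranded probes. Their 34-nt variable regions held direct-repeat seeds, single-nucleotide variants, half-site ablations and random human genomic background sequences. Arrays were incubated 1 h with ligand-free nuclear receptor dimers in PBS pH 7.4, 2% milk, 0.02% Triton X-100, 1 mM DTT, 0.2 mg/mL BSA and 0.4 mg/ml salmon testes DNA. Antibodies against each partner (one per run) detected binding, and scanned fluorescence was regression-normalized. Binding z-scores use random background probes as reference.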
Regarding CGAACTAGGTCAGAACAGGACGGTGAAGGATGAT, the PBM binding z-score was -0.175. On to CCTATTAGTTGACCAAAAGGGCAACCGAAGCTCG, for which the PBM binding z-score was 0.0968. The figure for ATATGTAGGTTACATCCGGGTCATTCCGGCTATG is 2.3; for CCTACTGGGCCAAGATCATTGATCAGTCAAAGCA it is -0.633. Under TCATATAGGTAAAGGTAAAAGTCGAACGATATGA stands -0.456; under ACAGACAGGTGATGACGGTAACTCAGGCTATCAT, -0.087; under ATCTCTATGTAAAGATAGTTCAGTGAATGCAAAT, -0.195. Under CGAACTTGGTCAGAACAGGACAGTGAAGGATGAT stands -0.102; under CCTACTGGGCCATTCAGAGCTCATTGATCATATG, -0.449; under TCATGTAGATCAATAGAGGTTAAGAAAGTGCGCT, -0.192. TGGCAAAGTTCAAAGGTAACGTAAGTATCCACAC yielded a PBM binding z-score of -0.0262. The figure for GGAACAAGGGCAAAGTTGATAGCATCTGTCGACG is -0.125. The figure for GATACAGGGTCCAGGCCAGAGTACGCGTATTGAT is -0.0572; for GGAACGAGGGCATTCGAGCTGATAGCATGGCGAT it is -0.936. Sequence CGAACTAGGTCAGAACAGGACAGCGAAGGATGAT had a PBM binding z-score of 0.236. The figure for GCTTACGGGTCAAAGGTTATAGCATGAATAGAAT is 0.25; for TGATATAGGTAAATGCTAGGTGAAAGTCCGATCT it is 0.59. The figure for CCGAATGGGGCATAAGGTTACCATAAGCCAGCCC is 1.45. As to CCTGGGAGGACAACAGGAGGTCAGAGCTGCCAGA, the PBM binding z-score came to 1.32. For the sequence TCACATAGGTAATACAGGTGAAAGTCGGCATCTA, the PBM binding z-score was -0.0751. The figure for CCTCGGAGGACAGAAGGTCAGAGTTGTCCGCTTT is 0.133; for ATCTCTAGGTAAAGTTCGGTGAAAGATCGATAGA it is 0.351; for CCGACTGTGGCAGAAAGGTTACCATACCATCCGG it is -0.0743.

Consider TCTAGTTGGTCAAAGGACACACACTCGAAATGCG, for which the PBM binding z-score came out at 1.14.

Turning to AATACAGGGTCACTAGGCTAGAGTAGGTACGAAT, the PBM binding z-score was determined as 1.23. The figure for TGTGCTAGGTCAGTTGGTCAGCTAACGAGCTGCC is -0.0529; for ATATGTAGGTTATCGGGTCATCCAGTTTGCGCAT it is 3.07; for CCTAGTTGGTCAGGAGGTCTCACACCGGATATGA it is 0.505. TCTTGTAGATCAATATAGGTTAAGAAAGTGCGCT yielded a PBM binding z-score of -0.0282.

Take GTACCAAGGTGAATAGGCCGTTGATGAGTAGGCG: the PBM binding z-score came out at 0.224. Under TCTGCTAGGGCAGTTGGTCAGCTAACGAGCTGCC stands -0.968.

AGTCAAAATTCATCTAGGTAACGTAAGATATGCT displayed a PBM binding z-score of 0.0978. The figure for CCAGACAGGTGAGAAGGTTACTCAGCCTCGATTA is 0.115.

With AGTCAAAGTTCAGGACGAGGTAACATAAAGCACG, the PBM binding z-score came out at 1.55. The figure for TGAATGAGGTTAAAGATCAGGGACCGTGGCGTCG is 0.453; for CAAAGTAGGTCAAAGGTCAAAGTCGAGCCAACCA it is 1.22. Under CCTTACGGGTCACTCCAGGTTATGGCATCGGAGT stands 0.627. In turn, GCTTACGGGACAAAGGTTATAGCATGAATAGAAT gave a PBM binding z-score of -0.159. Under ACTATTAGTTGAGACGAGGGCAATCGATAGGTTG stands -0.15; under CTCGAAAGGTCCTGCTCAGGTGAGTATACCAAAC, 0.634.
